Data published in PubChem BioAssay AID743156 (Broad Institute, 2013).
The list shows a part of the results. A number with no mark means an inactive call.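 Rule for the calls: active = mean inhibition across replicates of at least 20% with every single replicate also at 20% or more; inconclusive = mean inhibition at least 20% but some replicate falls below 20%; inactive = mean inhibition under 20% and not all replicates reach it.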

Test system: PglD UDP-4-amino-sugar N-acetyltransferase (Campylobacter jejuni)
Test: inhibition of C. jejuni PglD N-acetyltransferase – biochemical, DTNB absorbance, single point, cherry-picked samples, confirmation (AID 743156);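 note: initial rate of CoA release by acetyl transfer from AcCoA to the UDP-4-amino sugar; 0% = median of neutral control wells and 100% = median of positive control wells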
Conditions: Purified C. jejuni PglD, DTNB absorbance 412 nm; at 20 µM; stronger effect = higher value

c1ccc2sc(N3CCNCC3)nc2c1
inhibition: 8.98%
